In one experiment the target is PPP2R2B. Description: pooled miR-30 sensor sort-seq; sequence = guide strand. As to conditions: shRNA.
TTCTTCTATTTCTAAACTCTTC came in with a sensor-assay potency score (higher = more potent) of -0.752. TTGACGGTCAAGTAGTCCCTGG returned a sensor-assay potency score (higher = more potent) of -0.065. Turning to TAGAGGGAACACAGCTTGCTGC, the sensor-assay potency score (higher = more potent) is -0.62.

The target in the next experiment is PPP2R4. Described as above. As to conditions: shRNA.
For the sequence TTTAATCTGAACAGCAATGAGG, the sensor-assay potency score (higher = more potent) is -0.87. In turn, TTGAGGGTAAGGATGAATCCGA yielded a sensor-assay potency score (higher = more potent) of -0.403. Still for that read-out and setting: with TCTGCTTCCTCGGAGACTCTGT the figure was 0.193. In turn, TTTAGGTAAACAGCCACCTCAG had a sensor-assay potency score (higher = more potent) of -0.616.

In turn, TTGAAGTGCTGGATCACAGGGA displayed a sensor-assay potency score (higher = more potent) of 1.03. TATTTGGTCATCCACCCGGAGC had a sensor-assay potency score (higher = more potent) of -1.25. Same read-out and setting: with TTCTCATCCACAAAGTGTCTGG the figure was -0.351; with TGGAACTGTGTGGATCTCCTTT, -1.01. Same read-out and setting: with TTGAAGACAATAGCTATTTGGT the figure was -0.254. Sequence TTTGGAATGATGAAGTTCTGAG had a sensor-assay potency score (higher = more potent) of -0.0141. The same measure, in the same setting: to TTCATCTCGGTAATAAACAGGA belongs 0.112. Same read-out and setting: to TTTTGGAATGATGAAGTTCTGA belongs -0.939.

The next experiment has as its target PPP3R1. Described as above. The settings on record: shRNA.
TAGCCTTTTAATTTCATCCGCA: the sensor-assay potency score (higher = more potent) is 0.489. The same measure, in the same setting: to TTTTGTCTACAATTTGCTGTAA belongs -0.67; to TTCAATAACACTTAGTTGGCTT, 0.15. In turn, TAAAATCACAACTAGCACTTAA gave a sensor-assay potency score (higher = more potent) of -0.328.

TTATCTGCATTTATTATGGTTT gave a sensor-assay potency score (higher = more potent) of -0.79.

Consider TTTGTCTACAATTTGCTGTAAC, for which the sensor-assay potency score (higher = more potent) is -1.15. Same read-out and setting: with TTTTTGTGGATATCTAGGCCAC the figure was -0.626.

For the sequence TTAAATCTCTTTCCTAGCCTTT, the sensor-assay potency score (higher = more potent) was -0.556. Sequence TTACTCGCTGTACTAAAGGATT registered a sensor-assay potency score (higher = more potent) of -1.35. As for TCTCCTTTGACACTGAACTGAG, the sensor-assay potency score (higher = more potent) was -0.401.

AATATAGCCATCTTTATCCATG displayed a sensor-assay potency score (higher = more potent) of -1.54. For the sequence TTTGCTGTAACTGTGTATCTTT, the sensor-assay potency score (higher = more potent) was 0.559.

For another experiment, the target named is PPY. The description is as above. The settings on record: shRNA.
In turn, TGTATCTACGGAGATCAGCTGC displayed a sensor-assay potency score (higher = more potent) of 0.303.

The sequence TAACAGAGCCACGCAGGTGGAC showed a sensor-assay potency score (higher = more potent) of -1.08. In turn, TACTGGGCCATCTGCTCTGGTG gave a sensor-assay potency score (higher = more potent) of -1.25.

Sequence TCTGGTGTGGCATTGTCCCCTG displayed a sensor-assay potency score (higher = more potent) of 0.0817. Regarding TCCTCTTTGTGTCTTTTCCCAT, the sensor-assay potency score (higher = more potent) was -1.36.

ATCTACGGAGATCAGCTGCATA had a sensor-assay potency score (higher = more potent) of -1.14. On to AGCATGTTGATGTATCTACGGA, for which the sensor-assay potency score (higher = more potent) is -1.31. The same measure, in the same setting: to TGTAGTAACAGAGCCACGCAGG belongs -1.22. On the same count and under the same terms, to TGTTGATGTATCTACGGAGATC belongs -1.64; to ATCAGCTGCATACTGGGCCATC, -1.61; to TATCTACGGAGATCAGCTGCAT, 0.435. On the same count and under the same terms, with TGATGTATCTACGGAGATCAGC the figure was -1.04.

These data come from the OligoGym collection.
Further: reference of the scale not given here.
